# Active and inactive are the calls of the source.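 How the source made its calls: active means blocks over 70% of labeled estradiol binding at 10 µM, or over a set limit at 100 nM; inactive means the rest.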
# Target: Estrogen receptor beta (Homo sapiens) (UniProt Q92731)
# Assay: ERbeta ligand binders by competition, primary screen, cell-based, Cos7 ERbeta-GFP, flow cytometry (AID 1210);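 further: 0% = DMSO vehicle wells and 100% = complete loss of labeled estradiol signal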
# Conditions: fluorescent estrogen binding, stronger effect = higher value
# [1] = ligand binding inhibition, at 0.1 µM
# Estrogen receptor beta (Homo sapiens), sequence (Q92731 whole entry, looked up): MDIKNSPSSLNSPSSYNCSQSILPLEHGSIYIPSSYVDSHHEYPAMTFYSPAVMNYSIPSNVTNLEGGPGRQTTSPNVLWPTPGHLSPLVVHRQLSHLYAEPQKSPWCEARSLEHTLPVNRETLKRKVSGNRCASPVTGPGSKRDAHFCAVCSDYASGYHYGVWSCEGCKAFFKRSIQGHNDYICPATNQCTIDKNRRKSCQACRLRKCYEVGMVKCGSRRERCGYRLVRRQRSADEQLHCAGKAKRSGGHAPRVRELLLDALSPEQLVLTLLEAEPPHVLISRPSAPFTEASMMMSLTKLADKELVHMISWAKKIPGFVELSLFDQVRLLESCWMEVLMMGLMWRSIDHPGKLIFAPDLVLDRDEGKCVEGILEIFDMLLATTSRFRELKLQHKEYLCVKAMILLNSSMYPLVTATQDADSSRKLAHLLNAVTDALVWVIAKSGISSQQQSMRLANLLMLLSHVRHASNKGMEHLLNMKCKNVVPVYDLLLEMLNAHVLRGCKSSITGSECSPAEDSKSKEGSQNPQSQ
SMILES,inhibition (at 10 µM),inhibition [1] [%]
Oc1ccc(-c2nccc(-c3cccs3)n2)cc1,28% (inactive),14
Cc1ccc(S(=O)(=O)Cc2ccc(C(=O)N3CCN(Cc4ccccc4)CC3)o2)cc1,37% (inactive),18
Nc1ccc2oc(-c3ccccc3Cl)cc(=O)c2c1O,25% (inactive),26
Cc1ccc(C)c(SCC(=O)OCC(=O)c2ccco2)c1,50% (inactive),57
Cc1cc(C)c(S(=O)(=O)/N=C2\C=CC(=O)C(Cl)=C2)c(C)c1,0% (inactive),16
C/C(N)=C(/C#N)C(=O)CSc1nnc(Nc2ccccc2C)s1,44% (inactive),13
Cc1cc(C(=O)Nc2sc3c(c2C#N)CCC3)no1,46% (inactive),23
Cc1ccc(C(=O)N/N=C/c2ccc([N+](=O)[O-])s2)cc1,38% (inactive),58
CCSc1nc2c(cnn2-c2ccc(C)cc2)c(=O)[nH]1,31% (inactive),29
FC(F)(F)c1ccc2c(c1)C1C=CCC1C(c1ccncc1)N2 (centres undefined),0% (inactive),51
COc1ccc(-c2ccc(-c3noc(-c4cccs4)n3)c(OC)n2)cc1,63% (inactive),20
CCN(CC)c1ccc2c(c1)oc(=O)c1c(Cl)cc(=O)oc12,33% (inactive),18
COc1ccc(-c2nnc(-c3cc4c(ccc5ccccc54)oc3=O)o2)cc1,33% (inactive),6
NC(=S)n1[nH]c(-c2ccc([N+](=O)[O-])cc2)c(N=Nc2ccc(O)cc2)c1=O,35% (inactive),15
O=C(Cc1cccs1)Nc1ccc(S(=O)(=O)Nc2ncccn2)cc1,62% (inactive),1
COc1cc2c(cc1OC)C(Cc1ccc(O)cc1)NCC2 (centres undefined),23% (inactive),13
COc1ccc2[nH]c3nc(SCc4nnc(-c5ccc(C)cc5)o4)nnc3c2c1,49% (inactive),18
Cc1cc(=O)oc2c(CN3CCC(C)CC3)c(O)c(Cl)cc12,20% (inactive),11
CCCC1=NN2C(=N)/C(=C\c3ccc(SCc4ccco4)o3)C(=O)N=C2S1,13% (inactive),17
O=C(CSc1nc2ccccc2c(=O)[nH]1)c1ccc(O)c(O)c1,36% (inactive),14
O=C(Oc1cccc(-c2cnc3ccccc3n2)c1)c1ccco1,9% (inactive),4
CC1(C)CC(=O)c2c(oc3cc(O)c(O)cc23)C1,11% (inactive),3

SMILES,inhibition (at 10 µM),inhibition [1] [%]
O=S(=O)(NCc1csc(-c2cccnc2)n1)c1cccs1,34% (inactive),21
COc1ccccc1N1CCN(C(=O)c2ccc3nc(-c4ccco4)c(-c4ccco4)nc3c2)CC1,60% (inactive),11
O=C(CCCn1c(=S)[nH]c2ccccc2c1=O)N1CCN(c2cccc(Cl)c2)CC1,73% (active),28
O=C(COC(=O)c1ccccc1Oc1ccccc1)NCc1ccco1,16% (inactive),65
Cc1ccc(N=Cc2ccc(O)cc2O)cc1F,34% (inactive),15
CN(C(=S)Nc1cccnc1)c1ccc(O)cc1,14% (inactive),54
COc1cccc(-n2nnnc2SCC(=O)Nc2ccc(C(C)=O)cc2)c1,61% (inactive),51
O=C(O)c1cc(-c2ccc(O)cc2)nc2ccccc12,57% (inactive),8
CC(=O)c1cccc(NC(=O)Cc2cccs2)c1,11% (inactive),23
Cc1ccc2c(c1)c(=O)c1c3n2CCN(C(=O)CCl)C3CC1 (centres undefined),37% (inactive),33
CC(Oc1ccc(Cl)cc1Cl)C(=O)Nc1ccc2oc(-c3ccncc3)nc2c1 (centres undefined),50% (inactive),27
CNc1nnc(-c2cc3cc(Cl)ccc3oc2=O)s1,0% (inactive),4
COC1=C/C(=C/c2c(N)n3cc(C)sc3nc2=O)C=CC1=O,62% (inactive),7
CCO/C([O-])=N/c1c[n+](N2CCOCC2)no1,21% (inactive),44
Cc1nc2ccccc2c(=O)n1/N=C/c1c(O)ccc2oc3c(c12)CCCC3,47% (inactive),34
Cc1snc2sc(C(=O)c3ccc(Br)cc3)c(N)c12,26% (inactive),20
Oc1ccc(C=Nc2ccc(N3CCOCC3)cc2)c(O)c1,51% (inactive),63
CC1Cc2ccccc2N1C(=O)CSc1nnc(-c2ccc(S(=O)(=O)N3CCCC3)cc2)o1 (centres undefined),54% (inactive),19
Cc1ccc(C2=Nc3ccccc3N=C(c3ccco3)C2)c(O)c1,2% (inactive),29
CCOc1cc(C2CC(=O)c3c(ccc4ccccc34)N2)ccc1O (centres undefined),19% (inactive),8
CC(Cc1ccc(O)c(O)c1)C(C)Cc1ccc(O)c(O)c1 (centres undefined),65% (inactive),18
Cc1ccc(C(=O)CSC2=C(C#N)C(c3ccco3)CC(=O)N2)c(C)c1 (centres undefined),54% (inactive),14

SMILES,inhibition (at 10 µM),inhibition [1] [%]
COc1cc(-c2nc3ccc4ccccc4c3c3c2CCC3)ccc1O,0% (inactive),59
O=C(O)c1ccc2c(c1)[C@@H]1C=CC[C@@H]1[C@H](c1ccccn1)N2,0% (inactive),25
Cc1cc(C(=O)CSc2nnc(-c3ccccc3F)o2)c(C)n1Cc1cccs1,51% (inactive),30
Oc1ccc(-c2nc(-c3ccc(O)c(O)c3)cs2)cc1,55% (inactive),54
O=C1/C(=C\c2ccco2)SC(=S)N1c1ccc(O)cc1,77% (active),27
COC(=O)c1ccc2c(=O)n(CC3CCCO3)c(SCC(=O)Nc3ccccc3Cl)nc2c1 (centres undefined),65% (inactive),4
COc1ccc(NC(=O)c2ccco2)cc1N,69% (inactive),17
O=C(c1cccs1)N1N=C(c2ccc(O)cc2)CC1c1ccccc1 (centres undefined),68% (inactive),23
COc1ccc(CNC(=O)COC(=O)c2cc(-c3ccco3)nc3ccccc23)cc1,18% (inactive),8
COc1ccc(NC(=O)C(c2ccccc2)N(C)C(=O)c2ccc(=O)[nH]c2)cc1 (centres undefined),17% (inactive),56
O=S(=O)(NCCc1csc(-c2cccnc2)n1)c1ccc(Cl)s1,69% (active),78
Cc1ccccc1NC(=O)CSc1nnc(-c2ccco2)c(-c2ccco2)n1,31% (inactive),27
Cn1nnnc1SCC(=O)Nc1nc(-c2ccccc2)c(-c2ccccc2)o1,39% (inactive),32
CSCCC(NC(=O)c1ccco1)C(=O)OCC(=O)Nc1sccc1C#N (centres undefined),6% (inactive),28
Cc1nn2cc(-c3ccc(N)cc3)nc2s1,23% (inactive),15
Nc1ncnc2c1ncn2C1CCC(CO)C(O)C1 (centres undefined),48% (active),69
Cc1c(Cl)cccc1NS(=O)(=O)c1ccc2c(c1)C1C=CCC1C(c1ccc(C(=O)O)cc1)N2 (centres undefined),2% (inactive),12
C=CCSC1=N/C(=C\C=C\c2ccco2)C(=O)S1,24% (inactive),1
Cc1oc2c(C)c(O)ccc2c(=O)c1N1C(=O)c2ccccc2C1=O,16% (inactive),18
CCCSC1=N/C(=C\C=C\c2ccco2)C(=O)S1,47% (inactive),31
COc1cc(C2CC(=O)c3c(ccc4ccccc34)N2)ccc1O (centres undefined),47% (inactive),14
O=c1cc(O)c2c(=O)n(-c3ccccc3)c3c(c2o1)CCCCCC3,59% (inactive),2

SMILES,inhibition (at 10 µM),inhibition [1] [%]
O=c1cc(CSc2nnc(-c3cccs3)n2Cc2ccccc2)nc2sc3ccccc3n12,54% (inactive),26
NC(=O)c1oc2ccccc2c1NC(=O)c1nc2ccccc2s1,39% (inactive),10
N#Cc1ccc(-c2cccnc2)nc1SCC(=O)Nc1sc2c(c1C#N)CCC2,0% (inactive),10
O=c1c(C(c2ccc(O)cc2)c2c(O)nc3n(c2=O)CCS3)c(O)nc2n1CCS2,3% (inactive),7
Nc1ccc2nc(-c3cccnc3)[nH]c2c1,50% (inactive),20
Cc1nc2sccn2c1-c1nc(-c2cc3ccccc3o2)cs1,43% (inactive),9
COc1cc(C2Nc3c(F)cccc3C3C=CCC32)cc(Br)c1OC (centres undefined),0% (inactive),25
COc1ccc(OC)c(C2Nc3c(Cl)ccc(C(=O)O)c3C3C=CCC32)c1 (centres undefined),0% (inactive),52
c1ccc(OCc2nnc3sc(C4COc5ccccc5O4)nn23)cc1 (centres undefined),29% (inactive),28
COCc1cc(=O)n2c(-c3ccc(C)cc3)n[nH]c2n1,12% (inactive),39
O=C1C2CC=C(Cl)CC2C(=O)N1CCCCCCN1C(=O)C2CC=C(Cl)CC2C1=O (centres undefined),28% (inactive),36
O=[N+]([O-])c1cc(/C=N/N2CCN(C3c4ccccc4-c4ccccc43)CC2)ccc1Cl,21% (inactive),2
COc1ccc(C(=O)N/N=C(\C)c2ccc3c(c2)C2C=CCC2C(c2ccccc2)N3)cc1 (centres undefined),67% (active),66
Nc1ccc(-c2nc3ccc(C(=O)O)cc3s2)cc1,65% (inactive),10
O=C(NC1CCN(C(=O)N2c3ccccc3Sc3ccccc32)CC1)c1ccccc1Cl,18% (inactive),23
COc1ccc(C2CC(c3cccs3)=NN2c2ccc(C=O)cc2)cc1 (centres undefined),42% (inactive),29
CN(CC(=O)NC(=O)NCc1ccco1)Cc1nc2ccccc2c(=O)[nH]1,14% (inactive),53
Oc1ccc(/C=C/c2nc(-c3ccccc3O)n(-c3ccccc3)n2)cc1,44% (inactive),31
O=C1N/C(=C\c2ccc(O)cc2)C(=O)c2ccccc21,21% (inactive),1
Cc1ccc(NC(=O)CSc2nc3ccccc3c3nc4ccccc4n23)cc1,59% (inactive),7
O=C(Nc1cnn(C23CC4CC(CC(C4)C2)C3)c1)c1cnn2c(C(F)(F)F)cc(-c3ccco3)nc12,26% (inactive),20

# From PubChem BioAssay AID1210 (NMMLSC, 2008)
